# In PMC7826789 (International Journal of Molecular Sciences, 2021):
# Key:
# Conditions in all cases: Compound Concentration (nM):1000
# [1] = system: LRRK2
# [2] = system: LTK
# [3] = system: LYN
# [4] = system: T1, LZK
# T1 construct: gene MAP3K13
# [5] = system: MAK
# [6] = system: MAP3K15
# [7] = system: MAP3K1
# [8] = system: MAP3K2
# [9] = system: MAP3K3
# [10] = system: MAP3K4
# [11] = system: MAP4K2
# [12] = system: MAP4K3
# [13] = system: MAP4K4
# [14] = system: MAP4K5
# [15] = system: MAPKAPK2
# [16] = system: MAPKAPK5
# [17] = system: MARK1
# [18] = system: MARK2
# [19] = system: MARK3
# [20] = system: MARK4
# 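Also: KINOMEscan scanMAX binding as percent activity remaining versus control; lower means stronger binding.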
Compound,Percent Control [1] [%],Percent Control [2] [%],Percent Control [3] [%],Percent Control [4] [%],Percent Control [5] [%],Percent Control [6] [%],Percent Control [7] [%],Percent Control [8] [%],Percent Control [9] [%],Percent Control [10] [%],Percent Control [11] [%],Percent Control [12] [%],Percent Control [13] [%],Percent Control [14] [%],Percent Control [15] [%],Percent Control [16] [%],Percent Control [17] [%],Percent Control [18] [%],Percent Control [19] [%],Percent Control [20] [%]
Nc1ncnc2occ(-c3ccc(NC(=O)Nc4cc(C(F)(F)F)ccc4F)cc3)c12 [GW770249X],77,4.5,29,100,100,100,51,91,91,94,27,29,56,11,100,100,83,94,71,94
COc1ccc(COc2ccc(Cc3cnc(N)nc3N)cc2OC)cc1 [GW632580X],83,86,100,77,89,95,65,97,91,90,97,82,100,99,95,97,83,93,66,57
COc1ccccc1-c1cc(/C=C2\C(=O)Nc3ncc(Br)cc32)cc(Br)c1O [GW442130X],100,100,100,84,100,89,99,100,100,100,89,100,96,94,100,100,81,100,100,100
COc1cc(/C=N/Nc2ncnc3[nH]ncc23)ccc1O [GW578748X],54,100,86,100,100,96,49,67,85,93,43,100,100,100,100,100,79,100,99,60
COc1cc(C=NNc2ncnc3c2cnn3-c2ccccc2)ccc1O [GW513184X],100,100,74,98,78,100,100,99,73,100,89,100,66,94,100,97,97,90,100,93
COc1ccc2[nH]c3c4[nH]c5ccc(OC)cc5c4c4c(c3c2c1)C(=O)NC4=O [GW296115X],2.8,58,69,77,82,64,71,85,59,100,75,73,2.7,51,100,90,100,71,83,100
C[C@@H](Oc1cc(-n2cnc3ccc(OC4CCN(C)CC4)cc32)sc1C(N)=O)c1ccccc1Cl [GSK579289A],77,24,93,78,100,95,41,83,65,67,24,93,49,36,100,100,85,77,80,89
CN(C)CCNC(=O)Nc1ccc(N(C)c2ccnc(Nc3ccc(CS(C)(=O)=O)cc3)n2)cc1.Cl [GW830900A],83,100,100,75,100,100,82,69,84,99,80,69,66,77,100,93,84,67,55,100
COc1cc2ncn(-c3cc(O[C@H](C)c4ccccc4Cl)c(C(N)=O)s3)c2cc1OC [GSK237701A],70,26,81,70,100,100,2.6,84,83,100,50,33,90,7.5,100,100,77,100,100,74
